Here are results for five molecules from PubChem BioAssay.

The source made the active and inactive calls. Unless noted, no rule for the calls is given here.

Test [1] in a line: anti-His antibody binders, primary screen, artefact control for SMM control protein annotation, biochemical, small-molecule microarray, 635 nm fluorescence (AID 1128).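 Also: score merges feature fluorescence with signal-to-noise for each printed compound spot.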 The conditions noted are these: anti-His Alexa647 antibody binding, higher = more signal.
Test [2] has as its system Human papillomavirus type 1a E7 protein (residues 1-88). The test can be described thus: HPV1a E7 small-molecule binders, primary screen, biochemical, small-molecule microarray, residues 1-88, 635 nm (AID 1129). Conditions: small-molecule microarray binding, fluorescence 635 nm; higher = more signal.
The target in test [3] is Focal adhesion kinase 1 (Homo sapiens) (UniProt Q05397). The test can be described thus: small-molecule microarray binders of FAK, primary screen, biochemical, 635/667 nm fluorescence, BSA, DTT (AID 1130).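 Also: composite of spot emission at 667 nm and signal to noise over triplicate slides.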 Conditions: PTK2 binding, 635 nm fluorescence, higher = more signal.
Focal adhesion kinase 1 (Homo sapiens), sequence (Q05397 whole entry, looked up): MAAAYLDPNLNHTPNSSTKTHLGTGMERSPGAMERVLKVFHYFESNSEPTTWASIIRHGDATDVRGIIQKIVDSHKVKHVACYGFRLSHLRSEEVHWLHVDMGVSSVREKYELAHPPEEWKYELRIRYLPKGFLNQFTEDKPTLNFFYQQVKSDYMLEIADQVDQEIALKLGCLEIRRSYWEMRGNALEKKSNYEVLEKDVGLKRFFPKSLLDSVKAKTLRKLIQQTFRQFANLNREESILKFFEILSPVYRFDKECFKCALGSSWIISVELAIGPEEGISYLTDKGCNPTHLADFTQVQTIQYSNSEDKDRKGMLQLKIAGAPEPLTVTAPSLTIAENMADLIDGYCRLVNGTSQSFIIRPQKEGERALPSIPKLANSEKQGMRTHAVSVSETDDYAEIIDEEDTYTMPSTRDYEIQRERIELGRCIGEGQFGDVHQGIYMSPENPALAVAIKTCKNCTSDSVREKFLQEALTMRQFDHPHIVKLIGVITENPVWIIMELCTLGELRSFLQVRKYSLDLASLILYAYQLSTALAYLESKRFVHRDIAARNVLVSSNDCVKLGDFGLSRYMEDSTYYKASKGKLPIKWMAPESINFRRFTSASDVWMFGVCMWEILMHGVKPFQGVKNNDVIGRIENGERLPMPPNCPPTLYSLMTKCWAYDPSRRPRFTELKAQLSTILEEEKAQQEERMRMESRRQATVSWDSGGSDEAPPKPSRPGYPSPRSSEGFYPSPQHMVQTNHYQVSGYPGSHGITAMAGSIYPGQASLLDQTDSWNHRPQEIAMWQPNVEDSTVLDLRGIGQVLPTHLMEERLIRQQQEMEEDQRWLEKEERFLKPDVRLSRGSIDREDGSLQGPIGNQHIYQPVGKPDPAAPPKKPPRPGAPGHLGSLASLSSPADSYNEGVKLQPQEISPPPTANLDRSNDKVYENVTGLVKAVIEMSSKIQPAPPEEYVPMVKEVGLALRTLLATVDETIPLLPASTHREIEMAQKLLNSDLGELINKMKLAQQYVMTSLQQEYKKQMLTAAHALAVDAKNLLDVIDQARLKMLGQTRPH
In test [4] the test system is Fibrinogen (Alexa647-labelled). The test can be described thus: fibrinogen binders on compound microarrays, profiling panel, artefact control for SMM control-protein annotation, biochemical, small-molecule microarray, 635/667 nm fluorescence (AID 1131).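 Also: z-score merges 667 nm fluorescence with per-spot signal-to-noise over triplicate slides.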 The conditions noted are these: fibrinogen-A647 binding fluorescence, higher = more signal.
Test [5] deals with Follistatin (Homo sapiens) (UniProt P19883). Nature of the test: follistatin binders on small-molecule microarrays, primary screen, biochemical, small-molecule microarray, 635/667 nm fluorescence (AID 1132). Conditions: FST binding, 635 nm fluorescence, higher = more signal.
Follistatin (Homo sapiens), sequence (P19883 whole entry, looked up): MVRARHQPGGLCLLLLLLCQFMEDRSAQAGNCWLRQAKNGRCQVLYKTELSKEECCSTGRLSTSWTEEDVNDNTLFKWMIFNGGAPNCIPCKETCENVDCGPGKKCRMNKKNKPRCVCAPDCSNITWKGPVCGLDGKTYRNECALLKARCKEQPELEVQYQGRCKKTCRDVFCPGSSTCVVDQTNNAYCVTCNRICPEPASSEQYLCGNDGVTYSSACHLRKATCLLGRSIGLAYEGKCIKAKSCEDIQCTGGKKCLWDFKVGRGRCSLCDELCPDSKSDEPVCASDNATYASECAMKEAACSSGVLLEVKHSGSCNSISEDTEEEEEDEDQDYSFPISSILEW
For test [6], the target named is Fibroblast growth factor 2 (Homo sapiens) (UniProt P09038). The test can be described thus: FGF2 binders on small-molecule microarrays, primary screen, biochemical, small-molecule microarray, 635/667 nm fluorescence (AID 1133). The conditions noted are these: small-molecule microarray binding, FGF2, fluorescence 635/667; higher = more signal.
Fibroblast growth factor 2 (Homo sapiens), sequence (P09038 whole entry, looked up): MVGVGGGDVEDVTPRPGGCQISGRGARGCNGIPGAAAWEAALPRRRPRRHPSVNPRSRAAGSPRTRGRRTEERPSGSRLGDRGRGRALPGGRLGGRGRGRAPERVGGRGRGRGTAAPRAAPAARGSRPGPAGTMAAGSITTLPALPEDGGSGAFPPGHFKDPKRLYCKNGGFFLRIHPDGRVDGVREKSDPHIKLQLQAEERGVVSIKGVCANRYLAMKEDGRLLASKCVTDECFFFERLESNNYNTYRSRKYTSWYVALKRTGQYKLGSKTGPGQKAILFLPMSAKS
A short description of test [7]: mitochondrial membrane potential change in A549 cells, profiling panel, cell-based, JC-1 fluorescence, basal, 24 h, 100 nL (AID 1138).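 Also: A549 lung adenocarcinoma cells under basal conditions with no added stimulus; test concentration not given here.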 Conditions: higher = more signal.
The subject of test [8] is Lefty1. Nature of the test: Lefty1 binders on small-molecule microarrays, primary screen, biochemical, small-molecule microarray, 635/667 nm fluorescence (AID 1139). The conditions noted are these: small-molecule microarray binding, fluorescence 635/667; higher = more signal.
Test [9] deals with wheat germ agglutinin (Triticum aestivum), Alexa647-labelled. Nature of the test: wheat germ agglutinin binders on compound microarrays, profiling panel, artefact control for SMM control-protein annotation, biochemical, small-molecule microarray, 635/667 nm fluorescence (AID 1140).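 Also: score merges 667 nm feature emission with signal to noise over triplicate slides.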 Conditions: WGA-A647 binding, 635 nm fluorescence, higher = more signal.
In test [10] the target is Luciferin 4-monooxygenase (Photinus pyralis) (UniProt P08659). The test can be described thus: firefly luciferase enzyme inhibitors, primary screen, biochemical, luminescence, purified enzyme, 2006 set (AID 1141).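 Also: cell-free assay with purified firefly luciferase at 100 ng per well in PBS; test concentration not given here.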 Conditions: SteadyGlo luminescence, 30 min, higher = more signal, called active from +8 up or from −8 down.
Luciferin 4-monooxygenase (Photinus pyralis), sequence (P08659 whole entry, looked up): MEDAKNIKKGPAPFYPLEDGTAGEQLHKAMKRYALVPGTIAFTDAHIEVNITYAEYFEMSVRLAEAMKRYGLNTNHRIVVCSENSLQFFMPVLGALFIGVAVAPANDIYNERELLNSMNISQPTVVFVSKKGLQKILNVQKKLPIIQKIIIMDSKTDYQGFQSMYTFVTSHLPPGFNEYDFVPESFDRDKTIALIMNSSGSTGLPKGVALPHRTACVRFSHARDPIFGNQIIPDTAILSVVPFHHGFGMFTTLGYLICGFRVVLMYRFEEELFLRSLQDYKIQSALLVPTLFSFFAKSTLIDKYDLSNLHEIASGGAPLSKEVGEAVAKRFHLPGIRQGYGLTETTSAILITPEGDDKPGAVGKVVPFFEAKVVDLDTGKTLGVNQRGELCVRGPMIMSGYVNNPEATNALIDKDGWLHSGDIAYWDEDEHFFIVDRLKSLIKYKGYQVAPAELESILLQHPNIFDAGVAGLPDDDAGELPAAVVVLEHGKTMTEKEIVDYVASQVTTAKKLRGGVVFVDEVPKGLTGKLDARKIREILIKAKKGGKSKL
For test [11], the system named is Wnt5a (protein binding on small-molecule microarray). Nature of the test: Wnt5a binders on small-molecule microarray, primary screen, biophysical, 635/667 nm fluorescence (AID 1142).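 Also: fluorescence read at 667 nm with signal to noise per printed feature.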 The conditions noted are these: 635 nm fluorescence, higher = more signal.
The nature of test [12]: cell viability in Huh7 cells, primary screen, cytotoxicity control for HCV replication inhibitor project, CellTiter-Glo luminescence, basal, 48 h (AID 1143).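 Also: Huh7 hepatoma cells carrying a hepatitis C replication reporter with no stimulus; test concentration not given here.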 The conditions noted are these: Huh7 HCV replicon, higher = more signal, called active from +8 up or from −8 down. A general note: In ATP-based viability assays light output follows the ATP content of the culture.
Test [13] is described as follows: P. aeruginosa biofilm formation inhibitors, primary screen, PAO1 strain, BacTiter-Glo luminescence, LB-PBS (AID 1144). Conditions: 12 h, higher = more signal.
Test [14] in a line: CREB reporter modulators without forskolin, primary screen, cell-based, PC12, CRE-LacZ reporter, unstimulated (AID 1145). Conditions: no forskolin, luminescence, 4.5 h, higher = more signal, called active from +8 up or from −8 down.
Test [15] in a line: CREB reporter modulators under forskolin, primary screen, cell-based, PC12, CRE-LacZ reporter, forskolin-stimulated (AID 1146).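 Also: PC12 cells with 6xCRE LacZ reporter stimulated by forskolin 10 µM; beta-galactosidase reporter signal reflecting CREB driven transcription.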 Conditions: luminescence, 4.5 h, higher = more signal, called active from +8 up or from −8 down.
Test [16] has as its target Streptavidin (Streptomyces avidinii) (UniProt P22629). The test can be described thus: streptavidin binders on small-molecule microarray, primary screen, artefact control for SMM compound annotation, biophysical, 635/667 nm fluorescence (AID 1147).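 Also: signal reflects streptavidin binding to arrayed compounds as a control protein.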 The conditions noted are these: streptavidin binding, higher = more signal.
Test [17] can be described thus: small-molecule binders of probe aInhba, primary screen, biochemical, small-molecule microarray, 635/667 nm fluorescence (AID 1148).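 Also: score merges 667nm spot fluorescence with signal-to-noise for antibody binding to printed compounds.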 The conditions noted are these: higher = more signal.
For test [18], the target named is Torsin-1A (Homo sapiens) (UniProt O14656). Nature of the test: torsin A binders from cell lysate, primary screen, small-molecule microarray, wild-type, 635/667 nm (AID 1149). The conditions noted are these: COS7 hTOR1A-WT lysate, 635 nm fluorescence, higher = more signal.
Torsin-1A (Homo sapiens), sequence (O14656 whole entry, looked up): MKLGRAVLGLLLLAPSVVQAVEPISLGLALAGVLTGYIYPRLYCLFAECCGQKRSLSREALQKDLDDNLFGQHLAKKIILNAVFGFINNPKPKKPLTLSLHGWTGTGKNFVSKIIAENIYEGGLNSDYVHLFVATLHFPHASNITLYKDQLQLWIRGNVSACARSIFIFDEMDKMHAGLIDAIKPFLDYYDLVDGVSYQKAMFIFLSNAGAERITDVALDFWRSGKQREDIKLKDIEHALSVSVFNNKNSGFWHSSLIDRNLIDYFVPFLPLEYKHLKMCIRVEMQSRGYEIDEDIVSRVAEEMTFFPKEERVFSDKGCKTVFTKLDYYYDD
For test [19] the target is unchanged. Nature of the test: small-molecule binders of mutant TOR1A in lysate, primary screen, cell lysate, small-molecule microarray, COS7 lysate, 635/667 nm fluorescence (AID 1150).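 Also: score pools 667 nm emission and signal to noise measuring lysate protein binding.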 Conditions: COS7 hTOR1A mutant lysate, 635 nm fluorescence, higher = more signal.
The test system of test [20] is Sonic hedgehog protein (Shh). Nature of the test: small-molecule binders of Shh protein, primary screen, biochemical, small-molecule microarray, 635/667 nm fluorescence (AID 1151).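 Also: Shh protein binding to compounds spotted on small-molecule microarray slides; score combines spot fluorescence intensity with signal-to-noise across triplicate slides.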 Conditions: small-molecule microarray binding, 635 nm fluorescence; higher = more signal.

Streptavidin (Streptomyces avidinii), sequence (P22629 whole entry, looked up): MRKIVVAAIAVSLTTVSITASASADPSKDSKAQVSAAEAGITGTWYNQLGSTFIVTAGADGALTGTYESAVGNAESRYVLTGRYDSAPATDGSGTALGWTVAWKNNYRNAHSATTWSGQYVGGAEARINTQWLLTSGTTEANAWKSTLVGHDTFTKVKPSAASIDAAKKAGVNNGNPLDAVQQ

For the molecule `Cc1ccc([C@H]2C(C(=O)O)=C[C@@H](C(C)C)N2S(=O)(=O)c2ccc(C)cc2)cc1`, the composite z-score is 1.96 in test [1]; 1.29 in [2]; 1.3 in [3]; 0.956 in test [4]; 0.126 in [5]; -0.376 in test [6]. Further, the composite z-score was -0.297 in test [8]; 0.133 in [9]; -0.167 in test [11]; 0.946 in test [16]; 0.0173 in test [17]; -0.165 in [18]. Also, the figures for the composite z-score in test [19] and in [20] were 0.28 and -0.542, respectively. Further, the z-score in test [7] was -0.209; in [10], 1.85 (inactive); in [12], 0.0491 (inactive); in test [13], 0.633 (inactive); in test [14], -0.424 (inactive); in test [15], 1.01 (inactive).
As to `Cc1ccc(S[C@]2(C(=O)NCCCN(C)C)CC(=O)N(C(C)C)[C@@H]2c2ccc(CO)cc2I)cc1`, the composite z-score is -0.537 in test [1]; -0.393 in test [2]; 0.225 in test [3]; -0.952 in test [4]; 0.296 in test [5]; -1.01 in [6]. Further, the composite z-score in test [8] was 0.0228; in test [9] it was -0.19; in test [11] it was -0.331; in test [16], -0.199; in test [17] it was -0.0986; in [18], -1.59. The results for the composite z-score in test [19] and in [20] were -0.729 and 0.0632, respectively. The z-score in [7] was 1.97; in test [10] it was 0.216 (inactive); in test [12], -2.21 (inactive); in test [13], -0.985 (inactive); in [14], -0.114 (inactive); in [15] it was 0.561 (inactive).
On to `COC(=O)[C@@]1(Cc2ccc(OC)cc2)[C@H]2c3cc(C(=O)N(C)C)n(CCSCCO)c3C[C@H]2CN1C(=O)c1ccccc1`, for which the composite z-score is 0.957 in [1]; 1.32 in test [2]; 1.68 in test [3]; 0.971 in [4]; 0.108 in test [5]; -0.569 in [6]. Moreover, the composite z-score is -1.03 in [8]; 0.515 in [9]; 0.706 in test [11]; 0.872 in test [16]; 0.351 in test [17]; -0.101 in test [18]. Also, the composite z-score in test [19] is 0.199; in [20], -0.824. The z-score was -0.399 in test [7]; -0.572 (inactive) in [10]; -2.19 (inactive) in test [12]; 0.565 (inactive) in test [13]; -0.954 (inactive) in test [14]; 0.325 (inactive) in test [15].
On to `O=C1O[C@@H](c2ccccc2)[C@@H](c2ccccc2)N2[C@@H](c3ccc(O)cc3)[C@]3(C(=O)Nc4ccc(C#CCCO)cc43)[C@@H](C(=O)N3CCCCCCC3)[C@H]12`, for which the composite z-score in test [1] was 2.27; in test [2] it was 1.24; in test [3], 0.724; in [4], 0.952; in test [5], 1.42; in test [6] it was 0.94. Further, the composite z-score in test [8] is 1.26; in [9], 1.21; in test [11], 0.409; in test [16], 1.55; in [17], 1.46; in test [18], 1.37. Moreover, the composite z-score was found to be 1 in test [19] and 0.887 in test [20]. The z-score in [7] was -0.158; in test [10], 0.0848 (inactive); in test [12] it was -0.915 (inactive); in [13] it was -0.547 (inactive); in test [14], -0.114 (inactive); in test [15] it was -0.394 (inactive).
Regarding `C=C(C(=O)CC[C@H](OC(=O)c1cccnc1)c1ccccc1OCCO)C(C)C`, the composite z-score was found to be 0.971 in [1]; 0.834 in test [2]; 0.092 in test [3]; 0.101 in [4]; 1.42 in test [5]; 1.83 in test [6]. Further, the composite z-score is 1.44 in [8]; 0.0398 in test [9]; 1.14 in [11]; -0.383 in [16]; -0.168 in test [17]; 2.32 in test [18]. Further, the composite z-score in [19] stood at 1.54; in [20] it was 2.27. The z-score in test [7] was 0.0404; in test [10], -0.0549 (inactive); in test [12] it was -1.13 (inactive); in test [13] it was -0.467 (inactive); in test [14], 2.22 (inactive); in test [15], 0.716 (inactive).
